Consider 3 molecules from the supplement of paper PMC10105736.

Unmarked numbers belong to inactive results.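 Rule for the calls: active = MAPPIT score above the 99th percentile of random reference set scores in the same batch; inactive = at or below it.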

What all share (test): MAPPIT interaction score (arbitrary units); higher = stronger binary interaction signal, active = hit call of the paper
One assay concerns the target CG8292. Particulars: MAPPIT configuration: N-N; pair source set: Curagen_low_conf.
Another assay addresses CG8128. Particulars: MAPPIT configuration: N-N; pair source set: Finley_Y2H.
A further assay has as its target CG9133. Particulars: MAPPIT configuration: N-N; pair source set: screen_1.
Another assay concerns the target GstT2. Particulars: MAPPIT configuration: N-N; pair source set: screen_1.
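Note: HEK293T cells with Epo stimulation, STAT-responsive firefly luciferase reporter, fold induction versus unstimulated cells divided by the larger fold induction of two negative controls lacking either bait or prey.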

B1: Vha14-1 (protein)
chain: MALHSAIKGKLISVIGDEDTCVGFLLGGVGEINKNRHPNFMVVDKNTAVSELEDCFKRFLKRDDIDIILINQNCAELIRHVIDAHTSPVPAVLEIPSKDHPYDASKDSILRRARGMFNPEDLVR
On to B1, for which the MAPPIT interaction score with CG8292 was -0.0476.

B2: crn (protein)
chain: MERPQKMPKVAKVKNKAPAEVQITAEQLLREAKERDLEILPPPPKQKISDPAELADYQQRKRKTFEDNLRKNRMVVSHWIKYAQWEEQQQEIQRARSIWERALDNEHRNVTLWLKYAEMEMKNKQVNHARNLWDRAVTIMPRVNQFWYKYTYMEEMLENVAGARQVFERWMEWQPEEQAWQTYVNFELRYKEIDRAREIYERFVYVHPDVKNWIKFARFEESHGFIHGSRRVFERAVEFFGDDYIEERLFIAFARFEEGQKEHDRARIIYKYALDHLPKDRTQELFKAYTKHEKKYGDRAGIEDVIVSKRKYQYEQEVAANPTNYDAWFDYLRLIEAEGDRDQIRETYERAISNVPPANEKNFWRRYIYLWINYALYEELEAEDAERTRQIYKTCLELIPHKQFTFSKLWLLYAQFEIRCKELQRARKALGLAIGMCPRDKLFRGYIDLEIQLREFERCRMLYEKFLEFGPENCVTWMKFAELENLLGDTDRARAIFELAVQQPRLDMPELLWKAYIDFEVALGETELARQLYERLLERTQHVKVWMSFAKFEMGLSHGDSGPDAELNVQLARRIYERANEMLRQLGDKESRVLLLEAWRDFERDASDSQEMQKVMDKMPRRIKKRQKIVSDNGVEEGWEEVFDYIFPEDEMARPNLKLLAAAKMWKTQKDNTVDDPPATAIASEPEPAADAAPADTTDSGD
With B2, the MAPPIT interaction score with CG8128 was 2.14.

B3: Tollo (protein)
chain: MLATTHMLYVLIATCVIPIFGAALSKTVLYQAPDECRWSGGGEHDITLVCHLRTINSELENTNFSVIQPQNTVRLRLECNDALFFQSSLSPDSFRSLVELRDLTIEYCKLGNLTDGSFRGLQELRNLTIRTHNGDWSTMSLEMASNSFVEFRQLERLDLSLNNIWLIPDGMVCPLKSLQHLNASYNKIQDISNFYFSASLSSRKARVCGSTLQSLDLSANKMVSLPTAMLSALGRLTHLNMAKNSMSFLADRAFEGLLSLRVVDLSANRLTSLPPELFAETKQLQEIYLRNNSINVLAPGIFGELAELLVLDLASNELNSQWINAATFVGLKRLMMLDLSANKISRLEAHIFRPLASLQILKLEDNYIDQLPGGIFADLTNLHTLILSRNRISVIEQRTLQGLKNLLVLSLDFNRISRMDQRSLVNCSQLQDLHLNDNKLQAVPEALAHVQLLKTLDVGENMISQIENTSITQLESLYGLRMTENSLTHIRRGVFDRMSSLQILNLSQNKLKSIEAGSLQRNSQLQAIRLDGNQLKSIAGLFTELPNLVWLNISGNRLEKFDYSHIPIGLQWLDVRANRITQLGNYFEIESELSLSTFDASYNLLTEITASSIPNSVEVLYLNDNQISKIQPYTFFKKPNLTRVDLVRNRLTTLEPNALRLSPIAEDREIPEFYIGHNAYECDCNLDWLQKVNRESRTQPQLMDLDQIHCRLAYARGSSHVSLIEAKSDDFLCKYASHCFALCHCCDFQACDCKMECPDRCSCYHDQSWTSNVVDCSRASYEQTLPSHIPMDSTQLYLDGNNFRELQSHAFIGRKRLKVLHLNHSRIEVLHNRTFYGLLELEVLQLQSNQLKALNGNEFQGLDNLQELYLQHNAIATIDTLTFTHLYHLKILRLDHNAITSFAVWNFLPSYLNELRLASNPWTCSCEFIDKLRDYINRHEYVVDKLKMKCDVISGNSTQQMVIYPGSGEPASLPVVQCSQTLPLGLDNNFNYAEQAGGENASNATSTKMILNQPPKLDYIPILVAILTAFIFVMICISLVFIFRQEMRVWCHSRFGVRLFYNAQKDVDKNEREKLFDAFVSYSSKDELFVNEELAPMLEMGEHRYKLCLHQRDFPVGGYLPETIVQAIDSSRRTIMVVSENFIKSEWCRFEFKSAHQSVLRDRRRRLIVIVLGEVPQKELDPDLRLYLKTNTYLQWGDKLFWQKLRFALPDVSSSQRSNVAGQSCHVPINHASYHHHHHVHQQAMPLPHSVHHHQQQFMLPPPPQQPGSFRRQPSLHQQQQQQQQIRGNNNTTQQQQQQQAALLMGGGSVGGPAPQMIPLAGGIQQQSLPLPPNQQPTPASRNLHM
For the molecule B3, the MAPPIT interaction score was 1.51 in the assay with CG9133 and 2.34 with GstT2.
